Screening results from PubChem.
MITF TRPM1 inh: inhibitors of MITF-dependent TRPM1 promoter reporter, primary screen, cell-based, SK-MEL-5, single point, luciferase; inhibition, % at 12.5 µM; actives 0.83% (n = 330,000); SK-MEL-5 TRPM1 promoter luciferase, 24 h; AID 488899, 2010;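 active means mean inhibition across replicates of 60% or more, whatever share of single replicates reaches that level; inconclusive means some that reach 60%, reason not given; inactive means mean inhibition across replicates below 60%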
HIF-2a inh: HIF-2a reporter inhibitors, primary screen, luminescence, 786-0 RCC cells; 786-0 RCC cells HIF-2a reporter, luciferase luminescence, overnight; inhibition, % at 18.8 µM; actives 0.72% (n = 360,000);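 active means inhibition of the luminescence signal of 40% or more relative to plate controls, in a single-dose primary screen at 18.75 µM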
Peg3 promoter: Peg3 promoter-driven luciferase inhibitors, primary screen, cell-based, HeLa, luciferase luminescence | HeLa PEG-Prom luciferase reporter, overnight | inhibition, % at 20 µM | actives 1.7% (n = 360,000);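 active means inhibition of at least 50% at 20 µM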
CHOP inh: inhibitors of CHOP promoter induction, primary screen, cell-based, unfolded protein response, luciferase reporter; CHO-K1 CHOP-promoter luciferase, tunicamycin-induced, 15-18 h; inhibition, % at 10 µM; actives 3.8% (n = 220,000);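 active means compounds that reduced the stress-induced luciferase reporter signal by more than about 70% of percent inhibition, limit read from the data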
KKLEB tox: cytotoxicity in KKLEB CF airway cells, primary screen, cytotoxicity control for CF NF-kB inhibitor project, cell-based, uHTS, fluorescence assay plates. actives 0.36% (n = 360,000). KKLEB CF airway cells viability, ATPlite luminescence, overnight; stronger effect = lower value; cells stimulated with P. aeruginosa culture filtrate. activity change (cytotoxicity), % at 5 µM;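 active means corrected activity change at or below -50% at 5 µM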
CF NFkB block: inhibitors of PAF-induced NF-kB signaling, primary screen, cell-based, GFP fluorescence, uHTS; AID 588850, 2011; KKLEB NF-kB-GFP reporter, GFP fluorescence overnight; actives 0.86% (n = 360,000); inhibition, % at 5 µM;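 active means at least 50% inhibition at 5 µM, scaled per plate between neutral and stimulator controls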;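 further: PAF is a Pseudomonas aeruginosa culture filtrate used as stimulus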
Numbers stand for hits; 0 = inactive; ? = inconclusive; - = no result given. Sampled rows, rich in hits. Any-hit rate of the full collection: about 4.3%.

SMILES	MITF TRPM1 inh	HIF-2a inh	Peg3 promoter	CHOP inh	KKLEB tox	CF NFkB block
Fc1cccc(CCN2CCNC[C@@H]2Cc2ccccc2)c1	0	0	0	-	0	0
CCC(=O)Nc1nc(C)c(-c2csc(Nc3ccc(C(=O)O)cc3)n2)s1	0	0	0	-	0	0
O=C(Nc1ccc(Cl)c(Cl)c1)Nc1nnc(CSc2ccccc2)s1	0	0	0	77	-56	73
O=C1NC[C@H](CCCCN2C[C@H](Cc3ccc(O)cc3)N(CC3CCCCC3)C(=O)C2=O)N(CCc2ccc(O)cc2)C1=O	-	0	-	-	-	-
Cn1c(N)c(C(=O)COC(=O)c2ccc3c(c2)C(=O)N(c2ccc(Cl)cc2)C3=O)c(=O)n(C)c1=O	0	0	0	0	0	0
CCOC(=O)c1c(-c2ccccc2)oc2ccc(OCC(O)CN(C)C)cc12 (stereo unspecified)	0	0	105	-	0	0
CC(c1ccco1)N(C(=O)C12CC3CC(CC(C)(C3)C1)C2)c1ccccn1 (stereo unspecified)	0	0	0	87	0	0
Nc1nn2cc(-c3ccc(Br)cc3)nc2c2ccccc12	0	0	0	0	0	0
Cc1ccc(-c2nc(N/N=C/c3cccnc3)c3ccccc3n2)cc1	0	0	0	0	-71	0
CC(=O)OCC(=O)[C@@]12OC3(CCCC3)O[C@@H]1C[C@H]1[C@@H]3CCC4=CC(=O)C=C[C@]4(C)[C@@]3(F)[C@@H](O)C[C@@]12C	0	0	0	0	0	82
Cc1nnc(NC(=O)CS(=O)(=O)Cc2ccccc2)s1	0	0	0	-	0	0
O=C(N/N=C/c1cccc(Cl)c1Cl)Nc1ccccc1	0	0	0	71	0	0
O=C(O)c1ccc2c(c1)C(=O)N(CCc1c[nH]c3ccccc13)C2=O	0	0	0	-	0	0
CC(C)(C)c1ccc(-n2nc(C#N)c(Cl)cc2=O)cc1	98	92	104	108	-101	91
c1ccc(-c2csc3ncnc(N4CCc5ccccc5C4)c23)cc1	0	0	0	86	0	0
CC(C)c1ccc(-c2nc(N3CCCC3)nc3n[nH]c(N)c23)cc1	0	0	0	0	0	0
CC1CC2=C(NC(=S)NC2c2cccc(F)c2)/C(=C/c2cccc(F)c2)C1 (stereo unspecified)	0	0	0	86	0	0
CCc1nc(N2CCN(C(=O)c3ccco3)CC2)c(C#N)c2c1COC(C)(C)C2	0	0	0	-	0	0
CCCCCc1cc(=O)oc2c(C(CCN(CC)CC)c3ccc(N(C)C)cc3)c(OC)cc(OC)c12 (stereo unspecified)	89	0	100	0	0	0
O=C(CSc1nnc(-c2ccncc2)n1Cc1ccco1)Nc1nc(-c2ccccc2)cs1	0	0	0	77	-55	0
CCCCCCc1cc2cc(S(=O)(=O)c3ccc(C)cc3)c(=O)oc2cc1O	0	0	0	86	0	0
C=CCc1ccc(OCC(O)CN2CCN(c3ccccc3)CC2)c(OC)c1 (stereo unspecified)	0	0	0	-	0	0
COCc1[nH][nH]c(=O)c1/C=N/N1CCOCC1	0	0	0	0	0	0
O=c1[nH]c(C2CCN(S(=O)(=O)c3ccc(F)cc3)CC2)nc2c1nnn2Cc1ccc2c(c1)OCCO2	0	0	0	-	0	0
COc1cccc(Nc2nc(N)c([N+](=O)[O-])c(NCc3ccccc3)n2)c1	0	0	0	0	0	0
SMILES	MITF TRPM1 inh	HIF-2a inh	Peg3 promoter	CHOP inh	KKLEB tox	CF NFkB block
CC(Nc1c([N+](=O)[O-])c(=O)oc2ccccc12)C(Cl)c1ccccc1 (stereo unspecified)	0	0	50	0	0	0
CCCCNC(=S)N(C)/N=C/c1ccccc1F	0	0	0	77	0	0
O=C(c1ccc(O)cc1)c1ccc(Cl)cc1	0	0	0	83	0	0
CCCn1c(N)c(C(=O)CN(C)CC(=O)Nc2c(Cl)cccc2Cl)c(=O)[nH]c1=O	0	0	0	-	0	0
Cc1csc(NC(=O)CSc2nc3[nH]c(=O)cc(O)c3s2)n1	87	0	99	-	0	71
Cc1ccc2c(c1)c1c3n2CCN(C(=O)CCl)C3CCC1 (stereo unspecified)	0	0	56	-	0	0
COC(=O)c1cc2c(-c3ccccc3)cc3ccccn3c-2c1C(=O)OC	0	0	0	0	0	0
CC(C)CC(=O)NC(c1cccs1)c1ccc2cccnc2c1O (stereo unspecified)	?	0	0	79	0	0
CC1CCN(CCCCOc2ccc(C(C)(C)C)cc2)CC1	0	0	0	-	0	0
COc1ccc2nc(N=Nc3ccc(N(C)C)cc3)sc2c1	0	0	0	0	-74.2	0
CC(C)[C@H](NC(=O)c1ccco1)C(=O)OCC(=O)c1ccc(Br)s1	0	0	0	-	0	0
CCOCCn1c(CN(Cc2ccccc2)Cc2ccccc2)nc2c1c(=O)n(C)c(=O)n2C	0	0	0	80.2	0	0
COc1ccc(C2CC(O)(c3ccccc3)Oc3cc(OC)ccc32)cc1 (stereo unspecified)	0	0	0	92	0	0
COc1ccc(-c2n[nH]c(C)c2-c2ccc(Cl)cc2)c(O)c1	0	0	62	93	0	0
CCn1ccnc1CN(C)Cc1cn(-c2ccc(C)cc2)nc1-c1ccc(F)cc1	0	0	0	75	0	0
COc1ccc(OC(=O)N2CCOCC2)cc1	0	0	0	-	0	0
CCOc1ccc(OCCSc2nc3ccccc3[nH]2)cc1	0	0	0	0	0	0
COc1ccc(CCn2c(C)cc(C(=O)CCl)c2C)cc1OC	0	0	61.4	0	0	0
COc1ccc(-c2cnc3c(NC=O)cc(-c4ccccc4)cn23)cc1OC	-	0	0	-	0	0
c1coc(-c2nc3c4c5c(sc4ncn3n2)CCCC5)c1	0	0	0	79	0	0
Cc1cc(-n2c(C)cc(C(=O)CCl)c2C)no1	76	0	75	0	0	0
COc1ccc(-n2c(O)c(/C=N/NS(=O)(=O)c3ccc(C)cc3)c3ccccc3c2=O)cc1OC	0	0	0	0	0	0
O=C(Nc1cccnc1)c1ccc([N+](=O)[O-])s1	75	0	0	-	0	0
c1ccc(CC2CCN(C3=Nc4cccc5cccc3c45)CC2)cc1	0	0	0	88	0	0
COc1ccc(C(C(=O)NC(C)(C)C)n2c(-c3ccc(C(F)(F)F)cc3)nc3ccccc32)cc1 (stereo unspecified)	-	0	-	-	-	-
SMILES	MITF TRPM1 inh	HIF-2a inh	Peg3 promoter	CHOP inh	KKLEB tox	CF NFkB block
CCOc1ccc2nc(SCC(=O)NC3CC3)sc2c1	0	0	0	-	0	0
O=c1[nH]c(/C=C/c2ccc(Br)cc2)nc2ccccc12	0	0	0	-	0	0
COc1ccccc1C(=O)NCC(=O)OCC(=O)Nc1ccc2[nH]c(=O)[nH]c2c1	0	0	0	-	0	0
Cc1cccc(C(=O)N[C@H](C(=O)Nc2nnc(C3CC3)s2)C(C)C)c1	0	0	0	0	0	0
CCCOc1ccc(CSc2nc3ccccc3[nH]2)cc1	0	0	0	76	0	0
COc1c(C(CC(C)C)OC(C)=O)ccc2c1C(=O)OCc1cc(C)cc(O)c1O2 (stereo unspecified)	0	0	0	72	0	0
